Among the data in PubChem BioAssay AID624305 (National Center for Advancing Translational Sciences (NCATS), 2012) are activation and Potency values, retold here.

Structures are written as SMILES. Records with an inconclusive call do not appear. A number with no mark means an inactive call. Active and inactive are the calls of the source. The call rests on the fitted dose curve; in most records, active means well fitted activation curve with a large enough effect; inconclusive means small, poorly fitted or top-dose-only effect; inactive means no such curve, though single readings can be large or run the other way.
Potency means the concentration at half of the fitted maximal effect.

A short description of the assay: qHTS assay for re-activators of p53 using a Luc reporter: Hit Validation. Further: nearly all actives have a fitted effect of over 75% in size. On activation: 0% is about no effect. Particulars: p53-responsive luciferase reporter cells, luminescence, H1299 line expressing heat-sensitive Ala138Val p53; series mostly up to 46.1 µM. The procedure, abridged: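 H1299 (p53-null) cells stably carrying p53-A138V and a BP100-luciferase reporter, 1000 cells/well, treated 24 h at 37 deg C. Compounds at several concentrations, 1:5 dilution; nocodazole control; luminescence read after 10 min with detection reagent.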
On the technique in general: In qHTS, concentration-response curves come from the screen itself.
Turning to `Cc1nonc1NCn1nnc2ccccc21`, the activation is 7.94% [at 9.22 µM].
For the compound `Cc1cc(C)c2nc(NNC(=O)c3ccc(S(=O)(=O)N4CCc5ccccc5C4)cc3)sc2c1`, the Potency result is “inactive”.
On the same count and under the same terms, next, `Cc1cccc(Nc2nc(N3CCOCC3)nc(N3CCOCC3)n2)c1`: “inactive”.
For the compound `O=C(CCC1CCCC1)Nc1ccc(Br)cn1`, the Potency was 11600 nM (active).
Turning to `O=C(NC1CCCCC1)c1ccc(-c2ccccc2F)o1`, the Potency is 3660 nM (active).
Same read-out and setting: next, `Nc1nc(-c2ccc([N+](=O)[O-])cc2)cs1`: “inactive”.
On the same count and under the same terms, next, `COc1ccc2cnn(CCOc3ccccc3)c(=O)c2c1OC`: 1030 nM (active).
As for `O=C(Nc1ccc2c(c1)CCC2)c1ccccc1`, the Potency is 411 nM (active).
On the same count and under the same terms, next, `Nc1cccc(-c2nc3ccc(C(=O)c4ccccc4)cc3[nH]2)c1`: 2060 nM (active).
Still for that read-out and setting: next, `c1ccc(COc2ccc(OCCOCCn3cncn3)cc2)cc1`: 2910 nM (active); `c1ccc2sc(-c3ccc4c(c3)OCO4)nc2c1`: 2310 nM (active).
Same read-out and setting: in the case of `O=C(N/N=C/c1cn(-c2ccccc2)nc1-c1cc2ccccc2o1)c1ccccc1Br` it was 7310 nM (active).
With `Cc1ccc2nc(N3C(=O)C(O)=C(C(=O)c4ccc(C)o4)C3c3ccco3)sc2c1` (stereo not drawn), the Potency entry was “inactive”.
For `O=C(Nc1ccc2c(c1)CCC2)c1ccccc1F`, the Potency was 366 nM (active).
The same measure, in the same setting: in the case of `O=C(CSc1nnc(-c2ccc(F)cc2)c2ccccc12)Nc1ccccc1` it was “inactive”; in that of `C/C(=N\NC(=O)c1ccc(F)cc1)c1ccccn1`, 2060 nM (active); in that of `Brc1ccc(-c2nc3ccccc3s2)s1`, 3260 nM (active).
The same measure, in the same setting: in the case of `COc1cc(C(=S)N2CCOCC2)ccc1OC(=O)c1ccccc1C` it was “inactive”; in that of `COc1ccccc1NC(CC(=O)c1ccccc1)C(=O)OCC(=O)c1ccc(C)c(C)c1` (stereo not drawn), 291 nM (active); in that of `COC(=O)C1=C(C(=O)c2ccccc2)C(c2ccc(OC)c(OC)c2)Nc2nnnn21` (stereo not drawn), “inactive”.
The same measure, in the same setting: in the case of `COc1ccc(N2CCN(C3CCCN(Cc4cccc(OC)c4)C3)CC2)cc1` (stereo not drawn) it was “inactive”; in that of `O=c1[nH]c2ccc(N/C(=N/S(=O)(=O)c3ccccc3)c3ccccc3)cc2[nH]1`, “inactive”; in that of `Cc1c(C(=O)OC2CCC(C)CC2)[nH]c2c1C(=O)CCC2` (stereo not drawn), 1160 nM (active).
Regarding `COc1ccc(CCC(C)NCC(C)c2ccccc2)cc1` (stereo not drawn), the Potency result was “inactive”.
On the same count and under the same terms, in the case of `Cc1cc(C(=O)N2CCN(c3ccccc3Cl)CC2)c(C)o1` it was 29100 nM (active); in that of `COc1ccc(-c2coc3cc(O[C@@H]4O[C@H](CO)[C@@H](O)[C@H](O)[C@H]4O)ccc3c2=O)cc1`, 2910 nM (active).
The same measure, in the same setting: next, `CCCCCNC(=O)N[C@H](C(=O)O)C(C)C`: “inactive”; `COc1ccccc1NS(=O)(=O)c1ccc(C(=O)Nc2ncccc2O)cc1`: “inactive”; `COc1ccccc1-c1cc(C(=O)Nc2cc(C)on2)no1`: 16400 nM (active).
For `CCOc1ccc(OCCSc2nc3ccccc3n2CC(=O)O)cc1`, the Potency result was “inactive”.
`Nc1ccc(-c2cnc(-c3ccc(N)cc3)nc2)cc1`: the Potency is 291 nM (active).
Same read-out and setting: in the case of `C/C(=C\C(=O)c1ccccc1)Nc1ccc2c(c1)OCO2` it was 2910 nM (active).
Same read-out and setting: in the case of `C=CCn1c(P(C)(=O)O)nc2ccccc21` it was “inactive”; in that of `O=[N+]([O-])c1ccc(/C=N/NC(=S)Nc2ccccc2F)o1`, “inactive”; in that of `c1nc(C2CCCCC2)cc2cc3c(cc12)OCO3`, 6510 nM (active).
The same measure, in the same setting: in the case of `Cc1ccc(-c2nnc(Oc3cccc(C)c3)c3ccccc23)cc1` it was 7310 nM (active); in that of `COc1cc(C2=NOC(C(=O)NCc3ccc(F)cc3)C2)cc(OC)c1OC` (stereo not drawn), “inactive”; in that of `O=C(O)c1ccc(N/N=C/c2ccc3ncccc3c2)cc1`, 184 nM (active).
